# Most compounds without a hit are left out; they make up all but 11% or so of the library.
# G9a inh = inhibitors of human histone lysine methyltransferase G9a | G9a H3K9 monomethylation, AlphaScreen, 2 h | AID 504332 | Potency, µM (doses to about 102 µM), inactives show top-dose activity, negative = inhibition, actives largely listed as inhibitors | hit rate 8.8% among 350,000; note: % is set by controls: 0 for no effect and ±100 for the full control effect; nearly all actives have a fitted effect of over 75% in size
# Target sequence (Q96KQ7 913-1193 limits assumed): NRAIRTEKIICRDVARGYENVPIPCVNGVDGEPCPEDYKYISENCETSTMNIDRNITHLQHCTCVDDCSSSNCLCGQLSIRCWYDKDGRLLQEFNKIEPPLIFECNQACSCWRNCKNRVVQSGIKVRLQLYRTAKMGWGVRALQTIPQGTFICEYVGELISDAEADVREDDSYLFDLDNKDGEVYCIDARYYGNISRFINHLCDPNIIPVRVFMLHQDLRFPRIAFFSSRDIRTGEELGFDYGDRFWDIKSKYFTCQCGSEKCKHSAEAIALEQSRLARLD
#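 Readings reflect AlphaScreen signal from monomethyl-H3K9 antibody detection. HMT at 20 nM; substrate b-H3K9 500 nM; cofactor SAM 20 uM; 2 h RT reaction; compounds tested as titrations in qHTS with 15 min preincubation.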
# L3MBTL1 block = inhibitors of human L3MBTL1. Q9Y468. AlphaScreen L3MBTL1–H3K9me1 peptide binding. Potency, µM (top dose mostly 57.1 µM), for the others: at the highest dose activity, negative = inhibition, most hits filed as inhibitors. hit rate 0.66% among 230,000; note: % is set by controls: 0 for no effect and ±100 for the full control effect; nearly all actives have a fitted effect of over 60% in size
#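 Displacement of a biotinylated histone H3(1-15) peptide monomethylated at Lys9 (75 nM) from L3MBTL1 (50 nM) was measured by AlphaScreen after a 30 min room-temperature compound incubation; cefsulodin titration served as intraplate control.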
# JMJD2A Tudor = blocks the human JMJD2A Tudor domain | Potency, µM (doses to about 114 µM), without a hit: at the top dose activity change, negative = inhibition, most hits filed as inhibitors | AID 504339 | AlphaScreen JMJD2A-Tudor / H3K4me3 peptide binding | O75164 | hit rate 4.4% among 390,000; note: % is set by controls: 0 for no effect and ±100 for the full control effect; nearly all actives have a fitted effect of over 50% in size
# HP1b chromo inh = inhibitors of HP1-beta chromodomain binding to methylated histone tails | P83916 | AlphaScreen HP1-beta / biotin-H3K9me3 peptide binding | Potency, µM (titrated, usually from 114 µM), for inactives: top-dose activity change, negative = inhibition, actives largely listed as inhibitors | hit rate 0.56% among 390,000; note: nearly all actives have a fitted effect of over 70% in size
# Target sequence (P83916 whole entry, looked up): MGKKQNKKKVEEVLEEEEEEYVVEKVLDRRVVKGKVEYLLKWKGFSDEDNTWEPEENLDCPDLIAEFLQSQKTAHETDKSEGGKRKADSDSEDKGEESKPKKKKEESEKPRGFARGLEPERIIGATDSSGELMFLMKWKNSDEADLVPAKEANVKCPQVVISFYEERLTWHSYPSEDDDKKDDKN
#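 HP1-beta protein (50 nM final) preincubated 30 min at room temperature with biotinylated H3(1-18)K9me3 peptide (50 nM) in PBS pH 7.4, 0.01% Tween-20, then compound added for 30 min. AlphaScreen streptavidin donor/nickel chelate acceptor beads (10 ug/mL final), 30 min dark, luminescence read.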
# BAZ2B block = BAZ2B (human) inhibition; Q9UIF8; AlphaScreen BAZ2B-H3K14Ac peptide displacement; Potency, µM (series often up to 114 µM), for the others: top-dose activity change, negative = inhibition, most hits filed as inhibitors; hit rate 4.4% among 360,000; AID 504333; note: % is set by controls: 0 for no effect and ±100 for the full control effect; nearly all actives have a fitted effect of over 60% in size
#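 AlphaScreen displacement: compounds (up to 110uM) incubated 30 min at room temperature with a preformed 50 nM BAZ2B/50 nM biotinylated H3K14Ac peptide complex in PBS pH 7.4 with Tween-20. Donor and acceptor beads at 10 ug/mL final added, 20 min light-protected before reading.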
# An asterisk follows results filed as active; ? = inconclusive; . = no result shown; [ ] = another dose, or the depositor's remark. Calls come from the whole dose curve; as a rule, active = well fitted inhibition curve with a large enough effect; inconclusive = small, poorly fitted or top-dose-only effect; inactive = no such curve, though single readings can be large or run the other way. Potency is the fitted concentration of half-maximal effect.
SMILES,G9a inh,L3MBTL1 block,JMJD2A Tudor,HP1b chromo inh,BAZ2B block
C/C=C/c1ccc(OCC(=O)Nc2ccc(C(N)=O)cc2)c(OC)c1,-32%,2%,-13%,34%,-14%
N#Cc1c(NC(=O)CS(=O)(=O)c2ccc(Cl)cc2)sc2c1CCCCC2,4%[59 µM],.,-12%,-24%,-12%
CCCCCC(=O)Nc1sc(C)c(C)c1C#N,3.2µM*,9%,-9%,?,-29%
COc1ccc(-c2ccc(CNc3ccc4[nH]c(=O)[nH]c4c3)o2)cc1Cl,-11%[59 µM],.,-12%,25%,-10%
Cc1ccc(S(=O)(=O)N/N=C\c2cc3c(cc2Br)OCO3)cc1,-13%[59 µM],-14%,8%,31%,-6%
Cc1cc(-c2ccccc2)nc2cc(C(=O)NCc3ccco3)nn12,50µM*,.,?,-2%,50µM*
Cc1ccc(OCC(=O)NNC(=S)NC(=O)C2CC2)c(C)c1,10µM*,.,.,.,-22%
COc1ccccc1CNC(=O)c1cccn1-c1nnc(N2CCCC2)s1,6%[59 µM],.,-9%,21%,-2%
Cc1ccc(C(=O)Nc2nnc(-c3ccco3)o2)cc1C,6%,11%,-5%,37%,?
CC1CCN(CC(O)CN2c3ccccc3Sc3ccccc32)CC1 (configuration not stated),?,.,?,-8%,?
CN1CCN(c2ncc3nc(-c4cccc(C#N)c4)c(=O)n(CCC#N)c3n2)CC1,10%[0.501 µM],.,.,.,.
Cc1nc(SCC(=O)Nc2c(C)n(C)n(-c3ccccc3)c2=O)c(C#N)c(C)c1C,19%[12.7 µM],2%,-9%,71%,10%
O=S(=O)(c1ccc(F)cc1)N1CCN(Cc2cc3c(cc2Br)OCCO3)CC1,17%[2.33 µM],-6%,-2%,47%,1%
O=C(Nc1cc(Cl)cc(Cl)c1)c1ccc(F)c(S(=O)(=O)N2CCN(c3ccccc3F)CC2)c1,-17%[59 µM],.,-17%,24%,2%
CCSCc1nc2ccccn2c1Br,13µM*,2%,-12%,40%,?
CCc1ccccc1NNC(=O)CCc1ccccc1,28µM*,6%,-7%,19%,-3%
CCn1c(=O)c2cc(C(=O)N(C)c3cc(C)ccc3C)sc2c2ccccc21,-42%[59 µM],.,-17%,32%,-30%
CC(C)(C)c1cc(-c2n[nH]c(=S)n2-c2ccccc2F)n[nH]1,?,-5%,10µM*,14%,-30%
COc1c(C)cccc1C(=O)Nc1ccc(OCC(=O)N2CCOCC2)cc1C,-7%,.,-3%,45%,56µM*
CCc1nn(CC(=O)Nc2cccc(C(C)=O)c2)c(=O)c2cc3sccc3n12,?,.,-17%,4%,-1%
CCN(CC)CCNCC(O)(c1ccc(Cl)cc1)c1ccc(Cl)cc1,-29%,7%,-21%,32%,-5%
CCOC(=O)/C(N=Nc1ccc2c(c1)OCO2)=C(\C)O,?,.,50µM*,-21%,?
NC(=O)c1ccc(-c2ccc(Br)cc2)o1,50µM*,-5%,-28%,-15%,-35%
CC1CCN(CC(=O)Nc2ccc(N3CCCCCC3)cc2)CC1,10µM*,?,20µM*,22µM*,20µM*
CCOC(=O)c1ccc(NC(=O)C2CCN(S(=O)(=O)Cc3ccccc3)CC2)cc1,44%[59 µM],.,42%,113%,41%
SMILES,G9a inh,L3MBTL1 block,JMJD2A Tudor,HP1b chromo inh,BAZ2B block
Cc1ccc(C)c(OCC(O)CN2CCN(CCN3C(=O)c4cccc5cccc(c45)C3=O)CC2)c1 (configuration not stated),?,-9%,?,-38%,50µM*
c1ccc(-c2csc(-n3cccn3)n2)cc1,?,13%,-15%,-6%,14%
Cc1ccc(NC(=S)c2nc3ccccc3s2)cc1,22µM*,?,?,?,8.9µM*
CC1CCc2onc(C(=O)N3CCN(c4ccc(F)cc4)CC3)c2C1 (configuration not stated),2%[59 µM],.,-10%,15%,0%[57.1 µM]
COc1ccc(-c2noc(CN(C(=O)Cc3ccc(C)cc3)C(C)C)n2)cc1,8%[59 µM],.,-4%,45%,14%
CCN(Cc1ccccc1)S(=O)(=O)c1ccc(-c2coc(C)n2)cc1,7%[59 µM],.,-29%,7%[57 µM],?

# Screening data deposited in PubChem BioAssay by National Center for Advancing Translational Sciences (NCATS).
